# ChEMBL document CHEMBL3988442, “University of Dundee, Small-Polar-MMV Screening Library” (2021)
# Screen size: about 85,000 compounds; about 440 (0.52%) showed an effect of 50% or more. The list comes from a sample in which strong results are over-represented; it also holds similar structures and randomly drawn compounds.
# Test: In vitro enzyme assay to detect hydrolysis of chlorophenol red-beta-D-[…] directly proportional to the number of Toxoplasma stably expressing beta-galactosidase
# Assay type: functional, organism-based, Toxoplasma gondii
# Design: scale not given: in the data most compounds retested in dose-response had high values
SMILES,Percent Effect (50 µM),Percent Effect (10 µM)
CC(C(=O)N1CCCC1)N1CCN(c2nc[nH]n2)CC1 (stereo not drawn),16.6%,–
COCCNc1nnc(SCc2ccc(Br)cn2)s1,98.42%,–
Cc1ccc(F)c(NC(=O)N2CCOCC2CO)c1 (stereo not drawn),2.099%,–
CN(C)c1ncc2c(n1)CN(C1CCSCC1)C2=O,–,78.86%
Clc1cnn(CCN2CCN(C3CCNC3)CC2)c1 (stereo not drawn),12.09%,–
Cl.c1csc(-c2noc(C3CNC3)n2)c1,–,42.66%
CC(Cc1ccco1)NS(=O)(=O)N1CCOCC1 (stereo not drawn),99.87%,–
COCCCC1CCNCC1,4.614%,–
CCCc1nc(N2CCC(C)CC2)c2c(n1)c(C)nn2CC,–,25.59%
CN(C)S(=O)(=O)NCC(O)c1cccc(C(F)(F)F)c1 (stereo not drawn),2.973%,–
OC1(CNCCCn2cc(Cl)cn2)CCCNC1 (stereo not drawn),-11.83%,–
CN(C)c1ccc(NC(=O)N2CCSCC2)cn1,-21.27%,–
Cc1nccc(C(=O)NCC(C)(C)CN(C)C)n1,2.804%,–
NC(=O)c1cccc(CN2CCc3c(ncn3C3CC3)C2)c1,–,83.44%
Cn1cc(CN)c(C(F)(F)F)n1,98.21%,–
NC(=O)CCN1C(=O)CCC1=O,1.954%,–
CC(O)CNC(=O)NCc1cccnc1OC1CCCC1 (stereo not drawn),–,-1.891%
N#CC1(NC(=O)C(O)Cc2ccccc2Cl)CCC1 (stereo not drawn),-6.44%,–
CNC(=O)CN(C)C(=O)Cc1c[nH]c2ccccc12,2.87%,–
CS(=O)(=O)N1CCN(C(=O)c2cnn3c2OCCC3)CC1,–,-9.448%
CCCNC(=O)CCNC(=O)Nc1cc(C)cc(C)n1,12.25%,–
NC(=O)c1cncc(-c2ccc(F)cc2Cl)c1,3.051%,–
CC(C)(C)c1cc(NC(=O)CN2CCC(O)CC2)on1,-5.429%,–
CN(CCCC1CCCO1)C(=O)c1cccc(N)n1 (stereo not drawn),1.142%,–
Cc1nc(CNC(=O)N(C)Cc2ccncc2)cs1,-10.17%,–
NCCOCC1CCCO1 (stereo not drawn),-7.088%,–

SMILES,Percent Effect (50 µM),Percent Effect (10 µM)
CC(C)N(CC(N)=O)CC(=O)NCCc1cccs1,12.36%,–
CC(=O)NCC(=O)N1CCN(c2ccncc2Cl)CC1,-5.39%,–
Cn1nnc2c1C(COCC1CC1)CN(C(=O)Cc1cccs1)C2 (stereo not drawn),–,56.28%
COCc1nn(Cc2ccccc2Cl)c(=O)o1,10.13%,–
Cc1noc(C)c1S(=O)(=O)N1CC[S+]([O-])C(C)(C)C1 (stereo not drawn),-20.3%,–
CSCCCN1CCN(C(=O)c2ccc[nH]2)CC1,-8.697%,–
CC(C)(CO)NCC(O)c1cccc(Cl)c1 (stereo not drawn),48.83%,–
COc1cccc2c1OCC(CNS(C)(=O)=O)C2 (stereo not drawn),14.05%,–
CS(=O)(=O)Nc1ccccc1CNC(=O)c1ccoc1,97.49%,–
Cc1ccc(NC(=O)CN(C)C2CC[S+]([O-])CC2)cc1 (stereo not drawn),-6.954%,–
O=C(CN1C(=O)CC2(CCCCC2)C1=O)NC1CC1,-7.096%,–
Cc1cc(S(C)(=O)=O)c(C)c(S(=O)(=O)NC2CCCC2)c1,–,-4.298%
CNc1oc(-c2ccc(S(=O)(=O)N(C)C)o2)nc1C#N,–,44.93%
CNC(=O)NC(=O)CCN1CCCC(C)C1 (stereo not drawn),60.28%,–
O=C(CNC1(CO)CCOCC1)Nc1cccc(F)c1,-18.29%,–
CCCn1cc(-c2ccnc(NC3CCc4ccccc4C3)n2)c(C)n1 (stereo not drawn),–,39.11%
CCCn1cnnc1CNC,0.9072%,–
Cc1ccccc1C1(O)CCN(Cc2ncc[nH]2)C1 (stereo not drawn),-4.711%,–
COc1ccc2[nH]c(N3CCOCC3)nc2c1,4.618%,–
CC(C)(C)OC(=O)NCC1CC(C(N)=O)=NO1 (stereo not drawn),54.53%,–
Cc1ccc(CN(C)C(=O)Cn2cnnn2)o1,88.2%,–
CCN(Cc1nonc1C)C(=O)c1cc(C(F)(F)F)nn1C,–,29.16%
COCCCNC(=O)CN(C)c1ccccc1F,2.537%,–
Cn1nccc1C(=O)NC1Cc2ccccc2C1,4.859%,–
O=C(Cn1cc(Br)cn1)Nc1ccc2c(c1)OCCO2,-0.8097%,–
NCc1cnn(-c2ccc(F)cc2)c1,4.484%,–

SMILES,Percent Effect (50 µM),Percent Effect (10 µM)
Cc1nn(C)c2c(=O)n(Cc3ccc(Cl)cc3)nnc12,–,71.45%
Cc1cccc(N2Cc3nc(N4CCC(C)CC4)ncc3C2=O)c1,–,14.75%
COc1c(CNC2(c3ccc(Cl)cc3)CCC2)c(C)nn1C,–,7.233%
CN(C)c1cc(C2CCCN(C(=O)Cn3cc(Cl)cn3)C2)ccn1 (stereo not drawn),–,0.9748%
CCN(CC)S(=O)(=O)c1cc2c3c(c1)c(C)cc(=O)n3CCC2,–,17.21%
O=C(CCNC(=O)c1ccoc1)NCc1ccccc1F,–,-6.438%
COc1ncccc1-c1cccc(C#N)n1,5.499%,–
CCn1nc(C)cc1C(=O)N1CCNC(=O)C1(C)C,1.148%,–
COC(=O)c1cccc(COC(=O)CCNC(C)=O)c1,-1.212%,–
Cc1ccc(C(=O)Nc2nc(C)no2)cc1,–,2.71%
O=C(CCCc1cn[nH]c1)N1CCS(=O)(=O)CC1,-1.399%,–
Cc1n[nH]c(C)c1S(=O)(=O)N1CCC(N)CC1,2.469%,–
COc1ccccc1CC#N,14.35%,–
CCC(Nc1cccc(OCC(F)(F)F)c1)C(N)=O (stereo not drawn),-6.008%,–
CNc1cccc2cccnc12,-1.4%,–
Cc1cc(CNCc2c(C)nn(C)c2N2CCOCC2)no1,–,-17.93%
CCOCCCNc1nc2c(s1)c(C)nn2C,–,-0.8738%
O=C(O)C1CCCN1c1nc(-c2ccc(Cl)c(Cl)c2)cc(C(F)(F)F)n1 (stereo not drawn),–,13.78%
Cc1ccc(C(=O)N2CCN(C(C)C(N)=O)CC2)s1 (stereo not drawn),98.87%,–
NCCN1CCC(C(N)=O)CC1,44.2%,–
CCc1nc(Nc2ccc(C(=O)NC)cc2)c2c(n1)c(C)nn2CC,–,64.18%
CCCn1ccc(NC(=O)NC(C)C)n1,-36%,–
CC[C@H](N)C(=O)N(C)Cc1cccc(OC(F)(F)F)c1,4.147%,–
NC[C@@H]1CC(=O)N(C2CC2)[C@H]1c1ccncc1,-2.453%,–
COc1cccc(COCC(=O)N2CCCC(n3cncn3)C2)c1 (stereo not drawn),–,5.194%
Cc1nc(NCc2cccnc2)c2c(n1)c(C)nn2C,–,-7.547%
